This is part of a sample that, as a whole, favours compounds with a hit. Of some 83,000 tested, about 20% had one in any assay.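 Single-concentration screen, 48 h exposure, 96-well plates. Endpoint: percent growth. Below 10 = active.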 Values without a mark were called inactive. Activity calls are given as the source filed them.

For this assay, the system named is MDA-MB-468 breast. The assay is described as follows: NCI-60 one-dose screen, 48 h (100 = growth as untreated, 0 = no growth, -100 = all killed). Particulars: 10 µM unless noted. The procedure:
Growth inhibition of the MDA-MB-468 human Breast tumor cell line is measured as a screen for anti-cancer activity. Cells are grown in 96 well plates and exposed to the test compound for 48 hours. Compounds are tested at a single concentration, which is 10^-5 M for most compounds. The reported endpoint is percent growth (GI% or GIPRCNT), where numbers from 0 - 100% represent growth inhibition, and numbers from -100% - 0 represent cell death. For example, a value of 40 represents 60% growth inhibition. A value of 0 means no net growth occurred over the course of the experiment. A value of -40 indicates 40% of cells at the beginning of the experiment died by the end of the experiment. A value of -100 means all cells are dead at the end of the experiment.
NCI-60 Human Tumor Cell Lines Screen was performed using the standard one-dose NCI protocol, which is described in more detail at https://dtp.cancer.gov/discovery_development/nci-60/default.htm.
Compounds with GIPRCNT values below 10 were considered active. Activity score was based on GIPRCNT using the following formula: […]
Score is 0 for GIPRCNT values of 100 or above, 50 for GIPRCNT values of 0, and 100 for GIPRCNT values of -100.
As for `CC(=O)c1c(C)[nH]c(-c2nc3ccc(N4CCN(C)CC4)cc3[nH]2)c1-c1ccc(OCC2CCOCC2)cc1`, the growth was 11.4%.

On to `CCN(CCNc1ccc(C)c2sc3cc(Cl)ccc3c(=O)c12)CC(C)O` (stereo not given), for which the growth is 62.2%.

`O=C(CS)OCC(COC(=O)CS)(COC(=O)CS)COC(=O)CS`: the growth was 78.8%.

For `CCOc1cccc(/C=N\Nc2nc(=O)cc(C(=O)OC)s2)c1O`, the growth was 49.9%.

Regarding `C=C1C(=O)O[C@H]2[C@H]1CC/C(CNC(=O)c1cccc3ccccc13)=C\CC[C@@]1(C)O[C@@H]21`, the growth is 33.8%.

As to `O=C(O)c1ccc2cccnc2c1O`, the growth is -31.1% (active).

Take `CC(C)(C)Nc1nc2c(OCCc3ccccc3)cccn2c1-c1cccc(Oc2ccccc2)c1`: the growth was -12.7% (active).

With `Cc1ccc2oc(=O)cc(C3C(C#N)=C(N)Oc4c3ccc3ccccc43)c2c1` (stereo not given), the growth is 63.8%.

As to `CNC(=O)c1cc(Oc2ccc(CC(=O)Nc3cc(C(C)(C)C)cn3C)cc2)ccn1`, the growth was 29.5%.

On to `COc1ccc(/C=c2\sc3n(c2=O)C(c2cc(OC)c(OC)c(OC)c2)C=C(c2ccc(OC)c(OC)c2)N=3)cc1OC` (stereo not given), for which the growth was 105%.

On to `O=C(c1ccc(O)cc1)c1ccc(O)cc1`, for which the growth was 110%.

Turning to `Brc1ccc(-c2cc(-c3ccc4c(c3)OC=CO4)n[nH]2)s1`, the growth was -13.5% (active).

Turning to `COc1ccc(N(C)c2nc(Cl)nc3ccn(C)c23)cc1`, the growth is 49.9%.

For `O=C1C(=O)c2cccnc2-c2ncccc21`, the growth is -91% (active).

Regarding `O=C(CCCCCCN1CC(=O)N2[C@@H](c3cc(F)cc(F)c3)c3[nH]c4ccccc4c3C[C@H]2C1=O)NO`, the growth is 50.4%.

Consider `COc1cc(/C=C/C(=O)c2ccc(Nc3nc(Nc4ccccc4)nc(Nc4ccc(Cl)cc4)n3)cc2)cc(OC)c1OC`, for which the growth is 76.3%.

Turning to `CN1C(=O)N(C)C2C1NN=c1s/c(=C\c3ccc(Cl)cc3Cl)c(=O)n12` (stereo not given), the growth is 27.4%.

In the case of `CCOC(=O)/C=C/c1ccc(C(=O)OCC)[nH]1`, the growth was 53.5%.

With `Cc1ncc(C(=O)Nc2ccc(CN3CCN(C)CC3)c(C(F)(F)F)c2)cc1C#Cc1c(N)ncc2ccc(F)cc12`, the growth was 48.2%.

In the case of `CC1(C)C(=O)/C(=C\c2ccco2)C[C@]2(C)[C@H]3CC[C@@H]4[C@@H](C(=O)/C=C/c5ccco5)CC[C@@]4(C)[C@]3(C)CC[C@@H]12`, the growth is -1.49% (active).

As for `N=c1c2c(=N)n3c(nc2nc2n1-c1ccccc1Sc1ccccc1-2)sc1cc(Cl)ccc13`, the growth is -11.8% (active).

Turning to `Nc1ncnc2c1ccn2-c1cccc(NC(=O)c2ccc(N3CCOCC3)c(C(F)(F)F)c2)c1`, the growth was 40.3%.

As for `COC(=O)[C@H](C(C)C)n1c(=O)c2cc(OC)c(OC)cc2c2cnc3[nH]ccc3c21`, the growth is 36.5%.

With `COc1cc(-c2c(C#N)c(N)n3c(nc4ccccc43)c2C#N)cc(Br)c1OC`, the growth is 36.5%.

For the compound `O=C(/C=C/C12c3ccccc3C(c3ccccc31)C1C(=O)NC(=O)C12)c1ccc(F)cc1` (stereo not given), the growth is -25% (active).

On to `O=C(NCCNc1nccc(-c2c(-c3cccc(O)c3)nc3sccn23)n1)c1ccccc1O`, for which the growth is 52%.

Consider `COCCOc1cc2ncnc(N3CCN(S(=O)(=O)c4ccccc4Cl)CC3)c2cc1OCCOC`, for which the growth was 57.1%.

For the compound `Cc1ccc2c(-c3nnc(N)s3)cc(=O)oc2c1C`, the growth is 95.6%.

For the compound `CC(c1ccc(-n2cccn2)cc1)c1cnc(N2CCc3ccc(C(N)=O)cc3C2)s1` (stereo not given), the growth was 30.1%.

Consider `COc1cc(C2CC(c3ccc(Nc4ccnc5cc(Cl)ccc45)cc3)=NN2c2ccccc2)cc(OC)c1OC` (stereo not given), for which the growth is 44.6%.

As for `O=C(Oc1ccccc1)c1ccccc1Cl`, the growth was 102%.

Take `COc1cc(N=Nc2ccc(O)c3ncccc23)c2ncccc2c1`: the growth is -36.5% (active).

On to `CCC(C)N(CCNc1cc(OC)cc2cccnc12)CC(C)C` (stereo not given), for which the growth is -52.5% (active).

For `CN1CCN(Cc2ccc(NC(=O)c3cncc(C#Cc4cncn5ccnc45)c3)cc2C(F)(F)F)CC1`, the growth is 125%.

On to `O=C1C=Cc2ccccc2/C1=C/c1nc(-c2ccccc2)oc1O`, for which the growth is 88.6%.

For the compound `CN(C)CCn1c(=O)c2ccccc2n2nc3ccccc3c12`, the growth is 105%.

For `NC(N)=NN=c1c(=O)c2ccccc2c1=O`, the growth is 106%.

Regarding `C=CCOc1ccc2c(c1)CC[C@@H]1[C@@H]2CC[C@]2(C)C(=O)/C(=N/O)C[C@@H]12`, the growth is 60.8%.

Take `Brc1c[n+](Cc2ccc3ccccc3c2)cn1Cc1ccc2ccccc2c1`: the growth was -29.1% (active).

In the case of `O=C1c2ccccc2C(=O)N1c1ccccc1`, the growth was 108%.

For the origin of these results see PubChem BioAssay (NCI).
